Among the data in PubChem BioAssay AID488890 (Southern Research Specialized Biocontainment Screening …, 2010) are inhibition values, retold here.

The whole screen tested about 320,000 compounds, of which about 1,300 (0.41%) were called active. Another 3% or so got no clear call; they are omitted. How the calls were made is not given here. Not all results are given here. Potency and affinity values are given separately.

The nature of this experiment: growth inhibition of non-replicating M. tuberculosis (AID 488890).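 Further: plate controls were DMSO cells for no effect and high antibiotic wells for full effect.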 The following applies: Mycobacterium tuberculosis non-replicating, at 25 µM, stronger effect = higher value.
The inhibition is the drop in the measured response relative to a control, in per cent. For the compound `Cn1cc(C(=O)N/N=C/C=C/c2ccccc2)ccc1=O`, the inhibition was -14.3%. For `O=C(N/N=C/C=C/c1ccccc1)c1ccc(Br)cc1`, the inhibition is -16.8%. As to `O=C(N/N=C/c1ccncc1)c1ccccc1`, the inhibition came out at 67.6%. In the case of `C/C=C/C=N\NC(=O)c1ccncc1`, the inhibition amounted to 57.5%. For the compound `Cc1ccccc1N=C/C=C1/C=C(c2ccccc2)OC(C)(C)O1`, the inhibition amounted to 32.8%. Then `C/C(=N/NC(=O)c1ccncc1)c1ccccc1`, with 49.1%; and `CC1(C)OC(c2ccccc2)=C/C(=C/C=Nc2ccccc2)O1`, with 14.4%; and `O=C(O)CC/C(=N\NC(=O)c1ccncc1)c1ccccc1`, with 37.3%. Consider `CCCOc1ccc(Cc2c(O)nc(SC)[nH]c2=O)cc1`, for which the inhibition is 8.21%. On to `CCC1(c2ccccc2)NC(=O)N(CC(=O)NC2CCCCCC2)C1=O` (centres undefined), for which the inhibition amounted to 15.6%. On to `CCOC(=O)c1nn(-c2ccc(Cl)cc2C)ccc1=O`, for which the inhibition is -14.1%. Consider `Cc1c(C(=O)N(C)C)c2cc(Cl)ccc2n1O`, for which the inhibition is 8.07%. On to `Cc1ccccc1NC(=O)OCc1ccccc1`, for which the inhibition amounted to 71.6%.

For the compound `COc1ccc(C(=O)COC(=O)c2ccc(-n3cnnn3)cc2)c(OC)c1`, the inhibition is -4.6%. Then `COc1cccc(C(=O)Nc2ccccc2F)c1`, with -15.1%. For the compound `O=C(COC(=O)/C=C/c1ccco1)NCc1ccc(Cl)cc1`, the inhibition worked out at 44.8%. On to `COc1ccccc1C(=O)OCCN=C1NS(=O)(=O)c2ccccc21`, for which the inhibition worked out at 3.36%.

`CC(/C=N/NC(=O)c1ccncc1)=C\c1ccccc1`: the inhibition worked out at 56.6%. Turning to `O=C(N/N=C/C(Br)=C/c1ccccc1)c1cccnc1`, the inhibition was 56.4%.

Consider `CCOc1ccc(-c2cc(C(=O)O)c3ccccc3n2)cc1`, for which the inhibition amounted to 0.34%. On to `COc1ccc(/C=C/c2cc(C(=O)O)c3ccccc3n2)cc1`, for which the inhibition worked out at 3.28%. The value for `O=[N+]([O-])c1ccc(C=Nc2cccc3ccccc23)s1` was 68.5%. Take `Cc1ccc2nc(-c3ccccc3)oc(=O)c2c1`: the inhibition is 76.6%. The value for `COc1ccc(-c2csc3nc(-c4ccc(C)cc4)oc(=O)c23)cc1OC` was 2%.

On to `COc1ccc(-n2c(/C=C/c3ccc(O)cc3)nc3ccccc3c2=O)cc1`, for which the inhibition came out at 20.1%. The value for `O=c1oc(-c2cccc([N+](=O)[O-])c2)nc2ccccc12` was 67.8%. Take `CCOc1ccc(-c2nnc(-c3ccccc3)o2)cc1`: the inhibition turned out to be 78.4%.

For the compound `O=S(=O)(Cc1ccccc1)N1CCCc2ccccc21`, the inhibition worked out at 28.1%. On to `Cc1[nH]c2ccc(C(=O)NCCCN(C)C3CCCCC3)cc2c1C`, for which the inhibition is 7.44%.

For `Cc1sc2nc(SCC(=O)NCCOCCO)n(C)c(=O)c2c1C`, the inhibition is -0.17%. In the case of `Cc1ccc(C(=O)NCC(=O)OCn2nnc3ccccc3c2=O)cc1`, the inhibition was 4.09%. On to `Cc1nn(Cc2ccccc2)c2c1C(c1ccc(Cl)cc1)C(C#N)=C(N)O2` (centres undefined), for which the inhibition was found to be 11.4%. As to `COC(=O)c1sccc1NC(=O)c1c(-c2ccccc2)noc1C`, the inhibition came to 27.9%. As to `CC1CC(=O)Nc2ccccc2N1C(=O)CN1CCN(C=O)CC1` (centres undefined), the inhibition stood at 4.41%. On to `c1ccc(C2C3=C(Nc4ncnn42)c2ccccc2CCC3)cc1` (centres undefined), for which the inhibition was 9.65%. With `CCCC(=O)C1=C(O)C(C(=O)OC)C(C)(C)CC1=NC(C)C` (centres undefined), the inhibition was -5.24%. For the compound `CC(C)(C)c1ccc(-n2ncc3c2CCCC3NC(=O)CCN2CCCO2)cc1` (centres undefined), the inhibition stood at 19.6%. The value for `COc1cc(OC)cc(-c2cc3ccccc3c(=O)o2)c1` was 9.55%; that for `O=c1oc(-c2ccco2)nc2ccccc12` was 28.8%.

With `Cc1c2cnn(CC(=O)Nc3c(F)c(F)cc(F)c3F)c(=O)c2c(C)n1Cc1ccccc1F`, the inhibition was found to be 0.29%. Then `CN(C)C(CNC(=O)CCOc1ccccc1)c1ccco1` (centres undefined), with 13.7%; and `Fc1ccccc1CSc1nc2ncccc2[nH]1`, with 23.3%. For `Cc1cc(=O)[nH]c(SC/C=C/c2ccccc2)n1`, the inhibition was found to be 69.8%.

For the compound `Cn1c(C(=O)N[C@@H](Cc2ccccc2)C(=O)O)cc2cc(F)ccc21`, the inhibition was -8.03%. On to `Cc1ccc(N2C(=O)NC(NC(=O)C(C)(C)C)(C(F)(F)F)C2=O)cc1C` (centres undefined), for which the inhibition was -24.4%. For the compound `Cc1cc(C)n(-c2nc(SCCN(C)C)c3c4c(sc3n2)COC(C)(C)C4)n1`, the inhibition turned out to be 65.5%. On to `Cc1cc(C)n(-c2nc(SCC(=O)O)c3c4c(sc3n2)COC(C)(C)C4)n1`, for which the inhibition came out at 78.8%.

For `Cc1cc(C)n(-c2nc(NCCCN(C)C)c3c4c(sc3n2)CCCC4)n1`, the inhibition was determined as 75.9%. Then `Cc1cc(C)n(-c2nc(NCC(C)O)c3c4c(sc3n2)CCCC4)n1` (centres undefined), with 79.3%; and `O=C1CCCN1CC(O)CS(=O)(=O)Cc1ccccc1` (centres undefined), with -12.3%; and `COc1ccc(C2C(C(C)=O)=C(C)Nc3ncnn32)c(OC)c1OC` (centres undefined), with -4.13%.

In the case of `Cc1cccn2c(NC(=O)c3cccs3)c(-c3ccccc3)nc12`, the inhibition is -0.63%.

Consider `c1ccc(-c2nnc(-c3ccccn3)c(-c3ccccn3)n2)nc1`, for which the inhibition worked out at 10.5%. Consider `Cc1nnc(-c2ccccc2)nc1N(C)C`, for which the inhibition is 21.8%.

Take `COc1cc(CNc2ccc3[nH]c(=O)[nH]c3c2)ccc1OCc1ccc(Cl)cc1`: the inhibition was found to be 32.9%. With `CCc1ccc(C(=O)COC(=O)CNC(=O)c2ccc(Br)o2)cc1`, the inhibition worked out at 43.3%. For `CC(=O)c1ccc(OC(=O)c2ccc(Br)o2)cc1`, the inhibition was determined as 79.1%. For the compound `Cc1ccc(CC(=O)N2CCN(C)CC2)cc1`, the inhibition is -6.84%. Regarding `Cc1ccccc1-c1cnn(-c2cccc([N+](=O)[O-])c2)c1N`, the inhibition amounted to 14.7%.

Take `CNc1c([N+](=O)[O-])cnn1-c1ccccc1Cl`: the inhibition came to 10.6%.

Consider `O=C(CSc1n[nH]c(=O)n1-c1cccnc1)Nc1ccccc1Cl`, for which the inhibition is -0.8%. Consider `O=C(Nc1ccccc1N1CCOCC1)C1=NN(c2c(F)c(F)cc(F)c2F)C(=O)CC1`, for which the inhibition was -3.73%. Consider `O=C(Nc1nccs1)c1ccc(Cl)c([N+](=O)[O-])c1`, for which the inhibition was -5.17%. Take `N#Cc1ccsc1NC(=O)c1cccc([N+](=O)[O-])c1`: the inhibition worked out at 2.42%. Regarding `COC(=O)c1ccccc1S(=O)(=O)N1CCC(C(=O)NCC2CCCO2)CC1` (centres undefined), the inhibition was -9.14%. On to `CN(C(=O)COC(=O)c1cc(NS(=O)(=O)c2cc([N+](=O)[O-])ccc2Cl)ccc1O)C1CCCCC1`, for which the inhibition stood at 35.1%. As for `CN(C(=O)COC(=O)c1ccc(Cl)cc1N)C1CCCCC1`, the inhibition turned out to be 24.6%.

As to `CCN(CC)c1ccc(-c2nnc(SCC(=O)Nc3ccccc3C#N)n2-c2ccccc2)cc1`, the inhibition was 41%. As to `CC1(C)CC(=O)C2=C(C1)OC(N)=C(C#N)C2c1ccccc1` (centres undefined), the inhibition was determined as 24.7%. The value for `CC1(C)CC(=O)C2=C(C1)OC(N)=C(C#N)C2Cc1ccccc1` (centres undefined) was 25%; that for `Cc1cc2oc(=O)cc(CN3CCc4ccccc43)c2cc1Cl` was -0.24%; that for `COc1ccc(CCn2c(N)cc(=O)[nH]c2=S)cc1OC` was 10.4%. In the case of `CCOc1ccc(CCNC(=O)CCn2nc(C)c3c(C)n(-c4ccccc4)nc3c2=O)cc1`, the inhibition was -11.8%.

For `O=C(OCc1cnc(Cl)s1)c1ccccc1Cl`, the inhibition turned out to be 56.8%.

As for `O=C(OCc1cncs1)c1ccccc1Cl`, the inhibition was found to be 32.7%.

In the case of `CCOC(=O)CSc1nnc(CNC(=O)c2cccs2)n1-c1cccc(C)c1`, the inhibition stood at 33%. Consider `C[C@@H]1CCCCCCCCC(=O)OCCN(C(=O)OC(C)(C)C)[C@H](C)CCCCCCCCC(=O)OCCN(C(=O)OC(C)(C)C)[C@H](C)CCCCCCCCC(=O)OCCN(C(=O)OC(C)(C)C)[C@H](C)CCCCCCCCC(=O)OCCN1C(=O)OC(C)(C)C`, for which the inhibition is -3.81%. Turning to `Clc1ccc(CSc2nnc(-c3cccnc3)o2)cc1`, the inhibition is 47.9%. The value for `O=[N+]([O-])c1cccc(-c2nnc(SCc3cccnc3)o2)c1` was 43.9%. As to `O=[N+]([O-])c1ccc(CSc2nnc(-c3cnccn3)o2)cc1`, the inhibition was determined as 66.9%.

Take `Brc1ccc(CSc2nnc(-c3cccnc3)o2)cc1`: the inhibition is -15.4%.

Regarding `Cc1cc(C(=O)Nc2ccccc2C)on1`, the inhibition was -6.92%. Regarding `CCCC(=O)Nc1ccc(C(=O)/C=C/c2ccc(SC)cc2)cc1`, the inhibition came out at 42.6%. On to `COc1cc2c(cc1OC)C(c1cc3cccc(C)c3[nH]c1=O)N(C(=O)c1ccco1)CC2` (centres undefined), for which the inhibition came out at 30.4%.

`COc1ccc(NC(=S)NCc2ccc(F)cc2)c(OC)c1`: the inhibition was 14.9%. Take `CC1CCN(C(=O)CN(CCc2ccccc2)S(C)(=O)=O)CC1`: the inhibition is -0.19%. As to `O=C(O)CCN1C(=O)/C(=C\c2ccncc2)SC1=S`, the inhibition came out at 38.8%. The value for `O=C(O)CCCN1C(=O)/C(=C/c2ccncc2)SC1=S` was 65%; that for `Cn1c(CNC(=O)CNS(=O)(=O)c2ccccc2)cc(=O)n(C)c1=O` was -2.98%. In the case of `CCCCn1c(N)c(N(CC)C(=O)CCc2ccccc2)c(=O)[nH]c1=O`, the inhibition was 9.68%. As to `O=C(c1cccc(F)c1F)N1CCCC1`, the inhibition is -8.96%. For the compound `O=C(c1cccc2ccccc12)N1CCCCC1`, the inhibition was -8.51%. As to `CCOP(=O)(OCC)C(NC(=O)C(F)(F)F)c1ccccc1` (centres undefined), the inhibition was determined as 3.99%. Consider `COc1ccc(S(=O)(=O)CCC(=O)NCCc2cccc(C)c2)cc1`, for which the inhibition is -8.54%.

Regarding `CCOc1ccc(C(=O)CC(=O)C(=O)NCCc2ccc(OC)c(OC)c2)cc1`, the inhibition was 31.3%.

Consider `Cc1nc2cc(NS(=O)(=O)c3ccccc3F)ccc2s1`, for which the inhibition was 3.43%. The value for `COc1ccccc1Oc1cc(-n2nc(C)cc2C)ncn1` was 30%; that for `CCOC(=O)c1cnc(Nc2nc3ccccc3o2)nc1CSc1ncccn1` was 1.64%; that for `CCOC(=O)c1cnc(Nc2nc3ccccc3o2)nc1CSC(=S)N(CC)CC` was 28.1%. For the compound `CCn1ncc(C(=O)Nc2ccc(F)cc2)c1C`, the inhibition is -7.3%.

Take `O=C(CCn1c(=S)[nH]c2ccccc2c1=O)Nc1cccc(Cl)c1`: the inhibition was -2.2%. Regarding `COc1ccccc1OCC(O)Cn1c(=N)n(Cc2ccccc2)c2ccccc21` (centres undefined), the inhibition came out at 45%. The value for `N=c1n(Cc2ccccc2)c2ccccc2n1CC(O)COc1ccccc1` (centres undefined) was 70.8%. With `CC(=O)Nc1ccc(OCC(O)Cn2nc(C)c(C(C)=O)c2C)cc1` (centres undefined), the inhibition is -9.63%. With `COc1ccc(C(=O)C2CCCN(C(=O)c3c4c(nn3C)CCCC4)C2)cc1F` (centres undefined), the inhibition was -19.7%. The value for `Cc1ccc(C(=O)Nc2ccc3c(c2)CCC3)o1` was 79.8%; that for `COC(=O)Cc1ccc(NC(=O)c2ccc(Br)o2)cc1` was 72.6%; that for `CCOC(=O)c1ccc(NC(=O)C2C3C=CC(O3)C2C(=O)O)cc1` (centres undefined) was 20.5%. In the case of `O=C(Nc1ccc2c(c1)Cc1ccccc1-2)c1ccc(Br)o1`, the inhibition is 53.9%. In the case of `COC(=O)c1ccc(NC(=O)C2C3C=CC(O3)C2C(=O)O)cc1` (centres undefined), the inhibition stood at 5.13%. The value for `CCN(CC)c1ccc(NC(=O)c2ccc(Br)o2)cc1` was 52.8%; that for `CC(NC(=O)CCSCCC(=O)NC(C)c1ccccc1)c1ccccc1` (centres undefined) was 21.4%; that for `Cc1cc(C(=O)N2CCN(c3ccc(F)cc3)CC2)on1` was 53.3%. Take `COc1ccc(C2=NS(=O)(=O)N(C)C(C(=O)Nc3ccc(OC)c(OC)c3)=C2)cc1`: the inhibition is 17.6%.
